From PubChem BioAssay AID493025 (Johns Hopkins Ion Channel Center, 2011) come the findings set out here.

The whole screen tested about 1,000 compounds, of which about 570 (57%) were called active. How the calls were made is not given here. The set was probably picked from earlier hits. The list is a sample of the results.

The target of this test is Potassium voltage-gated channel subfamily KQT member 2 (Rattus norvegicus) (UniProt O88943). The test can be described thus: rat KCNQ2 potassium channel inhibitors, confirmation, cell-based, thallium flux (AID 493025).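 On activity change, negative = inhibition: 0% = vehicle wells and values are ratio percent relative to vehicle.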 The settings on record: KCNQ2-expressing cells, at 10 µM; activity change, negative = inhibition: hits give low values; outcome: inhibition.
Sequence of Potassium voltage-gated channel subfamily KQT member 2 (Rattus norvegicus) (O88943 whole entry, looked up): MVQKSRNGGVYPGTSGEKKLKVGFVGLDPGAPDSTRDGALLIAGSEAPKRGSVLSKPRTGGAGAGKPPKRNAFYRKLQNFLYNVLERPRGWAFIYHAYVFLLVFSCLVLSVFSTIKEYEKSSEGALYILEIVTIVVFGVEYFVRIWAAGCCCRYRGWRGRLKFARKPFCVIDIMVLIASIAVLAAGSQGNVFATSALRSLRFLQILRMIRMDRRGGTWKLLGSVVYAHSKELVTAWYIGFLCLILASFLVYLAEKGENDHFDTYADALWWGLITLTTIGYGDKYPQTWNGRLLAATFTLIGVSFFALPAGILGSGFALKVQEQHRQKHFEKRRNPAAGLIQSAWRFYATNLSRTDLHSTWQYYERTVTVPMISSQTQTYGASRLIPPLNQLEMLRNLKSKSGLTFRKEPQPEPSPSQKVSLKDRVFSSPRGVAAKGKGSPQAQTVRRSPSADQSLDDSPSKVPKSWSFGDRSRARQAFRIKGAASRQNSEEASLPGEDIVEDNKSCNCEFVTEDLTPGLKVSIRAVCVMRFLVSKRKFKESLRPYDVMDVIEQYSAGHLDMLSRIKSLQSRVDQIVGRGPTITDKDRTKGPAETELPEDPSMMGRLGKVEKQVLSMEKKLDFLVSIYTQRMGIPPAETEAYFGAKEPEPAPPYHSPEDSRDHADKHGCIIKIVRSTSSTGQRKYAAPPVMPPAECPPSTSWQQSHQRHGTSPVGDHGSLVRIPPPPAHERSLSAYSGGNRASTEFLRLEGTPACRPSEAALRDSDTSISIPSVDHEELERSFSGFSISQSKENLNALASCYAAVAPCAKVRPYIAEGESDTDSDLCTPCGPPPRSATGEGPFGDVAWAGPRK
As to `Fc1ccc2[nH]c3c(N4CCSCC4)ncnc3c2c1`, the activity change, negative = inhibition was -38.5% (active).

For the molecule `CCc1ccc(-c2cc(C(=O)NCc3ccco3)c3ccccc3n2)s1`, the activity change, negative = inhibition result is “inactive”.

`Cc1ccc(C2=Nc3c(ccc4ccccc34)C(c3ccncc3)=NN2)cc1`: the activity change, negative = inhibition result was “inactive”.

`CC(C)C(NC(=O)OCc1ccccc1)C(=O)OCC(=O)N1C(C)CCCC1C` (stereo unspecified): the activity change, negative = inhibition result was “inactive”.

With `CN(Cc1ccccc1F)C(=O)C(Cc1ccccc1)NC(=O)c1ccccc1` (stereo unspecified), the activity change, negative = inhibition was -29% (active).

As to `COc1cccc(COc2ccc(N(C)S(=O)(=O)c3ccccc3)cc2)c1`, the activity change, negative = inhibition result is “inactive”.

In the case of `Cc1ccc(C(=O)c2c(NC(=O)c3ccccc3)sc(C)c2C)cc1`, the activity change, negative = inhibition was -21% (active).

With `C=CS(=O)c1sc(Cl)c(N2CCOCC2)c1[N+](=O)[O-]` (stereo unspecified), the activity change, negative = inhibition was -32.5% (active).

In the case of `O=C(Nc1ccc(Cl)c(Cl)c1)N1CC=C(c2ccccc2)CC1`, the activity change, negative = inhibition result is “inactive”.

Take `COC(=O)C1=C(C)N(C(C)c2ccccc2)C(=O)/C1=C\c1ccco1` (stereo unspecified): the activity change, negative = inhibition was -22.5% (active).

Consider `CSCc1cc(N(C)C)nc(SCc2ccc(Cl)cc2Cl)n1`, for which the activity change, negative = inhibition was -19.5% (active).

With `C=CCn1c(SCC(=O)/C(C#N)=C(\C)N)nc2sc(C)c(C)c2c1=O`, the activity change, negative = inhibition result is “inactive”.

Take `CCOC(=O)C(C)Sc1nc2ccccc2c(=O)n1CC1CCCCC1` (stereo unspecified): the activity change, negative = inhibition is -32% (active).

In the case of `O=C(Nc1ccccc1Cl)/C(Cl)=C(\Cl)S(=O)c1ccccc1` (stereo unspecified), the activity change, negative = inhibition was -22.5% (active).

In the case of `Cc1ccccc1C(=O)Nc1ccccc1Sc1ccccc1`, the activity change, negative = inhibition was -26% (active).

Turning to `O=C(OCC(=O)N(CCc1ccccc1)Cc1ccccc1)c1ccccc1[N+](=O)[O-]`, the activity change, negative = inhibition entry was “inactive”.

Consider `CC(C)N(C(=O)CSc1nc(COc2ccccc2)nc2ccccc12)C(C)C`, for which the activity change, negative = inhibition was -42.5% (active).

Regarding `CCOC(=O)N1CCC(N(CCOC)C(=O)Nc2ccc(C)c(C)c2)CC1`, the activity change, negative = inhibition was -33% (active).

With `Cc1nc2ccccc2c(-c2ccccc2)c1C(=O)c1ccccc1`, the activity change, negative = inhibition is -31% (active).

Regarding `Cc1ccc(N2C(=O)C3C(c4ccccc4)(C2=O)C3(c2ccccc2)c2ccccc2)cc1` (stereo unspecified), the activity change, negative = inhibition entry was “inactive”.

As for `Cc1cccc(C(=O)OC(C)C(=O)NC2CCCc3ccccc32)c1O` (stereo unspecified), the activity change, negative = inhibition is -27% (active).

With `Cc1ccccc1N1CCN(CC(=O)NCc2ccc(Cl)cc2)CC1`, the activity change, negative = inhibition result was “inactive”.

With `CC(C(=O)NCC1CCCCC1)N(C)Cc1cccc(Cl)c1` (stereo unspecified), the activity change, negative = inhibition was -47% (active).

In the case of `COc1ccc(CN(C)C(C)C(=O)NC2CCCc3ccccc32)cc1` (stereo unspecified), the activity change, negative = inhibition was -19.5% (active).

As to `CCc1ccc(-c2nn(-c3ccccc3)cc2CSC(=N)N)cc1`, the activity change, negative = inhibition was -37.5% (active).

Regarding `COc1ccc(Cl)cc1NC(=O)CN(C)Cc1ccc(OC)c(OC)c1`, the activity change, negative = inhibition entry was “inactive”.

Take `CC(NC(=S)NNS(=O)(=O)c1ccc(C(C)(C)C)cc1)c1ccccc1` (stereo unspecified): the activity change, negative = inhibition result was “inactive”.

With `Cc1ccc(C(C)C)cc1OCC(=O)Nc1ccccc1N1CCCC1`, the activity change, negative = inhibition entry was “inactive”.

For the molecule `CCc1ccccc1NC(=O)/C(=C/c1ccccc1)c1ccccc1`, the activity change, negative = inhibition was -33% (active).

`CCc1ccc2ncc(C(=O)c3ccccc3)c(N3CCOCC3)c2c1`: the activity change, negative = inhibition was -20.5% (active).

Regarding `CC(C)[C@H](NC(=O)OCc1ccccc1)C(=O)OCc1ccccc1`, the activity change, negative = inhibition was -23.5% (active).
